# In PubChem BioAssay AID651711 (Broad Institute, 2012):
# Values joined by “and” are separate entries in the source; they are usually repeats but may differ in a detail not shown here. Equal entries are not always repeated. Screen size: about 350,000 compounds; about 180 (0.051%) were called active. For the sample, actives were picked, then their nearest neighbours and some compounds at random. A number with no mark means an inactive call.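 The calls were made as follows: active = mean replicate inhibition above about 25%, with every replicate also reaching it (limit read from the data, passing the limit was not always enough); inconclusive = only one of those two criteria met; inactive = neither criterion met.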
# Target: Protein disulfide-isomerase A6 (Homo sapiens) (UniProt Q15084)
# Assay: ERp5 (PDIA6) reductase activity blockers – biochemical, turbidity, absorbance 650 nm, single point, primary screen (AID 651711)
# Conditions: ERp5 insulin aggregation, 90 min, at 9.99 µM, hits give high values
# Sequence of Protein disulfide-isomerase A6 (Homo sapiens) (Q15084 whole entry, looked up): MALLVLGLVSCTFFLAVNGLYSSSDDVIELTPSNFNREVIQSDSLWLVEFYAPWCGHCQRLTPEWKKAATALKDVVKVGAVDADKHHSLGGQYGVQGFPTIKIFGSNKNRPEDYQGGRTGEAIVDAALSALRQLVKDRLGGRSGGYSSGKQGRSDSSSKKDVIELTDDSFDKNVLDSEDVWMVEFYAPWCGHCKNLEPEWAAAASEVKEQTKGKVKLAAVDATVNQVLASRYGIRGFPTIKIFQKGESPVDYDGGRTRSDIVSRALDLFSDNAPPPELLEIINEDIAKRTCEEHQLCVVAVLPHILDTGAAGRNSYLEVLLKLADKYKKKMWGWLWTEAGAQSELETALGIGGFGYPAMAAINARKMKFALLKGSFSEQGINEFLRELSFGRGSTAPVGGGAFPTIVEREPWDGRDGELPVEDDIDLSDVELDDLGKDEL
row,SMILES,inhibition
1,COc1ccc(NC(=O)N(C)C[C@@H]2OCc3ccccc3-c3c(n(C)c4ccccc34)C(=O)N([C@H](C)CO)C[C@H]2C)cc1,1.51%
2,C[C@H]1CN([C@@H](C)CO)C(=O)c2cc(Br)cnc2O[C@@H]1CN(C)C(=O)c1ccccc1,-13%
3,C[C@@H]1CN([C@@H](C)CO)C(=O)c2cc(NC(=O)CCCN(C)C)ccc2O[C@@H](C)CCCCO[C@@H]1CN(C)S(=O)(=O)c1ccc(Cl)cc1,0.282%
4,COc1ccccc1-c1cnc2c(c1)C(=O)N([C@H](C)CO)C[C@H](C)[C@@H](CN(C)C(=O)CC1CC1)O2,-2.32%
5,COc1ccc(S(=O)(=O)Nc2ccc3c(c2)CC(=O)N([C@H](C)CO)C[C@@H](C)[C@@H](CN(C)C(=O)Nc2cccc4ccccc24)O3)cc1,11.8%
6,C[C@H](CO)N1C[C@H](C)[C@H](CN(C)CC2CCCCC2)Oc2ccc(NC(=O)CCN3CCOCC3)cc2CC1=O,0.283%
7,CN(C)CC(=O)Nc1ccc2c(c1)[C@H]1C[C@H](CC(=O)NCc3ccccn3)O[C@@H](CO)[C@H]1O2,-3.52%
8,COc1ccc(CN(C)C[C@@H]2Oc3c(NC(=O)C4CC4)cccc3C(=O)N([C@@H](C)CO)C[C@H]2C)cc1,1.33%
9,CC(=O)Nc1ccc2c(c1)C(=O)N(C)[C@H]1CC[C@@H](CC(=O)NCC3CC3)O[C@H]1CO2,39.3% (active)
10,O=C1[C@@H](c2ccccc2)[C@@H](c2ccccc2)N1c1ccccc1,3.47%
11,CN(C)C(=O)[C@@H]1[C@@H](CO)[C@@H]2Cn3c(ccc(-c4ccncc4)c3=O)[C@H]1N2C(=O)NC1CCCC1,-2.64%
12,O=C(C[C@H]1CC[C@H]2[C@@H](COC[C@@H](O)CN2CC2CCCC2)O1)NCC1CC1,5.23%
13,COc1ccc(S(=O)(=O)Nc2ccc3c(c2)C(=O)N([C@@H](C)CO)C[C@H](C)[C@H](CN(C)Cc2ccc(C(=O)O)cc2)OCCCC[C@@H](C)O3)cc1,-3.93%
14,COc1ccccc1C#Cc1cnc2c(c1)C(=O)N([C@@H](C)CO)C[C@@H](C)[C@@H](CN(C)C(=O)CN(C)C)O2,-1.98%
15,CCC(=O)Nc1ccc2c(c1)OC[C@H](C)N(C(=O)c1ccccc1F)C[C@@H](C)[C@H](OC)CN(C)C2=O,12.1%
16,C[C@@H]1CN([C@H](C)CO)C(=O)Cc2cc(NC(=O)Nc3cccc4ccccc34)ccc2O[C@@H]1CN(C)Cc1ccc(C(F)(F)F)cc1,60% (active)
17,CCCNC(=O)N(C)C[C@H]1Oc2cc(C#C[C@@H](C)O)ccc2S(=O)(=O)N([C@H](C)CO)C[C@H]1C,-12.1%
18,CC(C)NC(=O)Nc1ccc2c(c1)C(=O)N([C@H](C)CO)C[C@@H](C)[C@@H](CN(C)Cc1ccncc1)O2,-5.48%
19,N#C[C@@H]1[C@H](c2ccccc2-c2ccc(F)cc2)[C@@H](CO)N1c1ncc(-c2ccccc2)s1,3.09%
20,C/C=C/c1ccc2c(c1)O[C@H](CN(C)C(=O)Cc1ccccn1)[C@H](C)CN([C@H](C)CO)S2(=O)=O,-3.16%
21,O=C(Cc1ccccn1)NCC[C@H]1CC[C@H](NC(=O)Nc2ccc(F)cc2)[C@@H](CO)O1,-0.166%
22,C[C@@H]1CN([C@H](C)CO)C(=O)Cc2cc(NC(=O)Cc3cn(C)c4ccccc34)ccc2O[C@@H]1CN(C)Cc1ccc(C(F)(F)F)cc1,-1.92%

row,SMILES,inhibition
1,O=C(C[C@H]1C=C[C@H](NC(=O)Nc2ccc(C(F)(F)F)cc2)[C@@H](CO)O1)NCCN1CCCC1,18.1%
2,CC(C)NC(=O)N(C)C[C@H]1Oc2c(NC(=O)Nc3ccc(F)cc3)cccc2C(=O)N([C@@H](C)CO)C[C@@H]1C,0.87%
3,O=C(N[C@@H]1C=C[C@@H](CC(=O)N2CCOCC2)O[C@H]1CO)c1ccccn1,2.34%
4,O=C(C[C@H]1CC[C@@H]2[C@H](COC[C@H](O)CN2Cc2ccccc2F)O1)NC1CCC1,-3.28%
5,C/C=C/c1ccccc1[C@H]1[C@@H](C#N)N(C(C)=O)[C@@H]1CO,0.399%
6,Cc1cccc(-c2ccc([C@@H]3[C@H](CO)N4CCCCN(Cc5ccncc5)C[C@@H]34)cc2)c1,10.1%
7,C[C@H]1CN([C@@H](C)CO)C(=O)c2cccc(NC(=O)Nc3ccc(F)cc3)c2O[C@@H]1CN(C)C(=O)Nc1ccc2c(c1)OCO2,4.97%
8,COCC#Cc1ccc([C@H]2[C@H](CO)N3C(=O)CN(C(=O)Nc4ccccc4F)C[C@@H]23)cc1,3.85%
9,CO[C@H]1CN(C)C(=O)c2cc(NS(=O)(=O)c3ccccc3)ccc2OC[C@@H](C)N(Cc2nccs2)C[C@@H]1C,1%
10,CCC(=O)N(C)C[C@@H]1Oc2cc(C#C[C@H](C)O)ccc2S(=O)(=O)N([C@@H](C)CO)C[C@H]1C,-0.347%
11,COCCNC(=O)c1ccccc1NS(=O)(=O)c1ccc(C)c([N+](=O)[O-])c1,32.3% (active)
12,CCCNC(=O)N1[C@@H]2CNC[C@H]1C2c1ccc(-c2cccc(C)c2)cc1 (some centres undefined),2.37% and -1.56%
13,CO[C@@H]1CN(C)C(=O)c2cc(NC(=O)c3ccccc3F)ccc2OC[C@H](C)N(C(C)=O)C[C@@H]1C,3.35%
14,C[C@@H]1CN([C@@H](C)CO)C(=O)Cc2cc(NC(=O)Nc3cccc4ccccc34)ccc2O[C@@H]1CN(C)CC1CCCCC1,3.82%
15,O=C(NCC[C@H]1CC[C@@H](NC(=O)C2CCCC2)[C@@H](CO)O1)c1cc(Cl)cc(Cl)c1,-0.154%
16,O=C(c1cnccn1)N1CC2(C1)[C@H](c1ccccc1)[C@H](CO)N2C(=O)c1ccccc1,4.61%
17,COc1ccc2c3c(n(C)c2c1)[C@@H](CO)NCC31CCN(CC2CCCC2)CC1,1.66%
18,C[C@@H]1CN([C@H](C)CO)C(=O)c2cc(NC(=O)CCCN(C)C)ccc2O[C@@H](C)CCCCO[C@@H]1CN(C)Cc1ccncc1,-3.78%
19,CN1C(=O)c2cc(NC(=O)C3CCCC3)ccc2OC[C@@H]2O[C@@H](CC(=O)NCCc3ccncc3)CC[C@@H]21,-3.7%
20,COCC(=O)N1C[C@@H]2[C@H](c3ccccc31)[C@@H](CO)N2C(=O)C1CC1,-1.61%
21,CCCC#Cc1cnc2c(c1)C(=O)N([C@H](C)CO)C[C@@H](C)[C@@H](CN(C)C(=O)C1CCOCC1)O2,2.67%
22,CO[C@@H]1CN(C)C(=O)c2cc(NS(=O)(=O)CC(F)(F)F)ccc2OC[C@H](C)N(C)C[C@H]1C,1.29%

row,SMILES,inhibition
1,COc1ccc(-c2ccc([C@@H]3[C@@H](C#N)N(C(=O)C4CCCCC4)[C@H]3CO)cc2)cc1,-2.17%
2,O=C1CN(Cc2ccc(F)cc2)C[C@H]2[C@@H](c3ccc(Br)cc3)[C@H](CO)N12,4.49%
3,COc1ccc(CN(C)C[C@H]2Oc3c(NC(=O)C4CCCCC4)cccc3C(=O)N([C@@H](C)CO)C[C@H]2C)cc1,4.09%
4,C[C@H](NC(=O)[C@H]1N[C@H]2c3ccc(-c4ccc(C(=O)N(C)C)cc4)c(=O)n3C[C@H]2[C@@H]1CO)c1ccccc1,-1.53%
5,O=C(C[C@@H]1C[C@@H]2c3cc(NC(=O)c4ccc5c(c4)OCO5)ccc3O[C@@H]2[C@H](CO)O1)NCC1CC1,-3.55%
6,C[C@@H]1CN([C@@H](C)CO)C(=O)Cc2cc(NC(=O)Cc3cn(C)c4ccccc34)ccc2O[C@H]1CN(C)C(=O)NC1CCCCC1,5.6%
7,COCC(=O)N[C@@H]1C=C[C@@H](CC(=O)N2CCCCC2)O[C@@H]1CO,-2.02%
8,Cc1[nH]c2ccccc2c1CC(=O)Nc1ccc(Nc2cccnc2)c(-c2cccc(Cl)c2)c1,-5.11%
9,CCC(=O)N1CC(=O)N2[C@H](CO)[C@@H](c3ccc(-c4ccc(C(=O)N(C)C)cc4)cc3)[C@@H]2C1,-1.19%
10,C[C@@H]1CN([C@H](C)CO)C(=O)c2cc(-c3ccc(F)cc3)cnc2O[C@@H]1CN(C)C(=O)C1CCC1,1.7%
11,C[C@@H]1CN([C@@H](C)CO)C(=O)Cc2cc(NC(=O)C3CCCCC3)ccc2O[C@@H]1CN(C)Cc1ccc(C(=O)Nc2ccccc2N)cc1,-3.91%
12,COc1ccc2c3c([nH]c2c1)[C@@H](CO)N(Cc1ccccc1F)CC31CN(C(=O)C2CC2)C1,5.63%
13,COc1ccc2c3c(n(C)c2c1)[C@@H](CO)N(CC1CC1)CC31CCN(C(=O)c2ccc3c(c2)OCO3)CC1,-0.398%
14,COc1ccc(NC(=O)Nc2cccc3c2O[C@@H](CN(C)C(=O)NC(C)C)[C@H](C)CN([C@H](C)CO)C3=O)cc1,1.64%
15,CO[C@H](CN(C)C(=O)c1ccc2c(c1)OCO2)[C@H](C)CN([C@@H](C)CO)S(=O)(=O)c1ccc(Cl)cc1,3%
16,O=C(Nc1ccccc1)N1CC(=O)N2[C@@H](CO)[C@H](c3ccc(C#CC4CCCC4)cc3)[C@@H]2C1,1.6%
17,CN1C(=O)c2cc(NC(=O)C3CCOCC3)ccc2OC[C@H]2O[C@@H](CC(=O)NCC3CCCCC3)CC[C@@H]21,-1.95%
18,O=C(Nc1cccc(F)c1)N1CC(=O)N2[C@H](C1)[C@H](c1ccc(-c3ccccc3F)cc1)[C@@H]2CO,-0.993%
19,C[C@H]1CN([C@@H](C)CO)S(=O)(=O)c2ccc(C#CCN(C)C)cc2O[C@@H]1CN(C)Cc1ccc(F)cc1,3.33%
20,C[C@@H]1CN([C@@H](C)CO)C(=O)Cc2cc(NS(=O)(=O)c3cccs3)ccc2O[C@H]1CN(C)S(=O)(=O)c1ccc(F)cc1,18.7%
